From PubChem BioAssay AID1159580 (chemical genetic matrix, 2015)
Out of some 5,500 compounds screened, about 2,000 (36%) were called active. About 18% were inconclusive and are not listed. No stated cut-off is given here; in the data, active means normalized growth mostly below about 0.91 (no sharp cut-off); inconclusive means no clear call, values can overlap the other calls; inactive means mostly above about 0.92. This is one part of the list.

Assay: chemical genetic growth profiling, strain panel (AID 1159580);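 further: tested at 20 µM; growth read once vehicle control cultures reached saturation at 30 °C; 1 = growth at the plate median or of vehicle wells; lower values mean less growth of the strain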
Settings: growth OD
[1] = S. cerevisiae deletion strains, locus YHR030C, strain SLT2, hits give low values
[2] = S. cerevisiae deletion strains, locus YJL187C, strain SWE1, hits give low values
[3] = S. cerevisiae deletion strains, locus YAL013W, strain DEP1, hits give low values
[4] = S. cerevisiae deletion strains, locus YAL040C, strain CLN3, hits give low values
[5] = S. cerevisiae deletion strains, locus YCL061C, strain MRC1 (second series), hits give low values
[6] = S. cerevisiae deletion strains, locus YDR363W, strain ESC2, hits give low values
[7] = S. cerevisiae deletion strains, locus YER002W, strain NOP16, hits give low values
[8] = S. cerevisiae deletion strains, locus YJR075W, strain HOC1, hits give low values
[9] = S. cerevisiae deletion strains, locus YMR307W, strain GAS1, hits give low values
[10] = S. cerevisiae deletion strains, locus YNL153C, strain GIM3, hits give low values
[11] = S. cerevisiae deletion strains, locus YNL175C, strain NOP13, hits give low values
[12] = S. cerevisiae deletion strains, locus YNL197C, strain WHI3, hits give low values
[13] = S. cerevisiae deletion strains, locus YNL224C, strain SQS1, hits give low values
[14] = S. cerevisiae deletion strains, locus YNL322C, strain KRE1, hits give low values
[15] = S. cerevisiae deletion strains, locus YOR083W, strain WHI5 (second series), hits give low values
[16] = S. cerevisiae deletion strains, locus YPL055C, strain LGE1, hits give low values
[17] = S. cerevisiae deletion strains, locus YDR150W, strain NUM1, hits give low values
[18] = S. cerevisiae deletion strains, locus YGR078C, strain PAC10, hits give low values
[19] = S. cerevisiae deletion strains, locus YGR229C, strain SMI1, hits give low values
[20] = S. cerevisiae deletion strains, locus YBR229C, strain ROT2, hits give low values
[21] = S. cerevisiae deletion strains, locus YDL101C, strain DUN1, hits give low values
[22] = S. cerevisiae deletion strains, locus YEL061C, strain CIN8, hits give low values
[23] = S. cerevisiae deletion strains, locus YHR087W, strain rtc3, hits give low values
[24] = S. cerevisiae deletion strains, locus YJR043C, strain POL32, hits give low values
[25] = S. cerevisiae deletion strains, locus YLR039C, strain RIC1, hits give low values
[26] = S. cerevisiae deletion strains, locus YLR058C, strain SHM2 (second series), hits give low values
[27] = S. cerevisiae deletion strains, locus YLR085C, strain ARP6, hits give low values
[28] = S. cerevisiae deletion strains, locus YLR262C, strain YPT6, hits give low values
[29] = S. cerevisiae deletion strains, locus YML094W, strain GIM5, hits give low values
[30] = S. cerevisiae deletion strains, locus YMR219W, strain ESC1, hits give low values
[31] = S. cerevisiae deletion strains, locus YMR263W, strain SAP30, hits give low values
[32] = S. cerevisiae deletion strains, locus YNL298W, strain CLA4 (second series), hits give low values
[33] = S. cerevisiae deletion strains, locus YNR030W, strain Alg12, hits give low values
[34] = S. cerevisiae deletion strains, locus YPL241C, strain CIN2, hits give low values
[35] = S. cerevisiae deletion strains, locus YPR135W, strain CTF4, hits give low values

Measured: normalized growth

C=CC[C@@H]1/C=C(\C)C[C@H](C)C[C@H](OC)[C@H]2O[C@@](O)(C(=O)C(=O)N3CCCC[C@H]3C(=O)O[C@H](/C(C)=C/[C@@H]3CC[C@@H](O)[C@H](OC)C3)[C@H](C)[C@@H](O)CC1=O)[C@H](C)C[C@@H]2OC
inactive: S. cerevisiae deletion strains, locus YAL030W, strain snc1, hits give low values 1.02 | S. cerevisiae deletion strains, locus YBR009C, strain hhf1, hits give low values 0.946 | S. cerevisiae deletion strains, locus YBR023C, strain chs3, hits give low values 1 | S. cerevisiae deletion strains, locus YBR231C, strain swc5, hits give low values 0.988 | S. cerevisiae deletion strains, locus YBR279W, strain paf1, hits give low values 1.03 | S. cerevisiae deletion strains, locus YCL011C, strain gbp2, hits give low values 0.988 | S. cerevisiae deletion strains, locus YCL069W, strain vba3, hits give low values 1.02 | S. cerevisiae deletion strains, locus YCR088W, strain abp1, hits give low values 0.995 | S. cerevisiae deletion strains, locus YDL005C, strain med2, hits give low values 1.04 | S. cerevisiae deletion strains, locus YDL040C, strain nat1, hits give low values 1.02 | S. cerevisiae deletion strains, locus YDR001C, strain nth1, hits give low values 1.04 | S. cerevisiae deletion strains, locus YDR159W, strain sac3, hits give low values 0.974 | S. cerevisiae deletion strains, locus YDR297W, strain sur2, hits give low values 1.03 | S. cerevisiae deletion strains, locus YDR334W, strain swr1, hits give low values 1.1 | S. cerevisiae deletion strains, locus YDR335W, strain msn5, hits give low values 0.96 | S. cerevisiae deletion strains, locus YEL003W, strain gim4, hits give low values 0.99 | S. cerevisiae deletion strains, locus YEL037C, strain rad23, hits give low values 1.04 | S. cerevisiae deletion strains, locus YEL061C, strain CIN8 (second series), hits give low values 1 | S. cerevisiae deletion strains, locus YER015W, strain faa2, hits give low values 1.04 | S. cerevisiae deletion strains, locus YER111C, strain swi4, hits give low values 1.02 | S. cerevisiae deletion strains, locus YGL167C, strain pmr1, hits give low values 1.06 | S. cerevisiae deletion strains, locus YGL227W, strain vid30, hits give low values 1.05 | S. cerevisiae deletion strains, locus YGL240W, strain doc1, hits give low values 1.06 | S. cerevisiae deletion strains, locus YGL253W, strain hxk2, hits give low values 0.983 | S. cerevisiae deletion strains, locus YHR013C, strain ard1, hits give low values 0.912 | S. cerevisiae deletion strains, locus YHR027C, strain rpn1, hits give low values 1.03 | S. cerevisiae deletion strains, locus YHR142W, strain chs7, hits give low values 0.881 | S. cerevisiae deletion strains, locus YJL092W, strain hpr5, hits give low values 1.02 | S. cerevisiae deletion strains, locus YJL115W, strain asf1, hits give low values 1.05 | S. cerevisiae deletion strains, locus YJL154C, strain vps35, hits give low values 1.04 | S. cerevisiae deletion strains, locus YJL166W, strain qcr8, hits give low values 0.982 | [2] 1.03 | S. cerevisiae deletion strains, locus YKL160W, strain elf1, hits give low values 0.956 | S. cerevisiae deletion strains, locus YKR026C, strain gcn3, hits give low values 1.04 | S. cerevisiae deletion strains, locus YKR091W, strain srl3, hits give low values 1.04 | S. cerevisiae deletion strains, locus YLL001W, strain dnm1, hits give low values 0.932 | S. cerevisiae deletion strains, locus YLL026W, hits give low values 1.02 | S. cerevisiae deletion strains, locus YLL041C, strain sdh2, hits give low values 1.05 | S. cerevisiae deletion strains, locus YLR027C, strain aat2, hits give low values 0.976 | S. cerevisiae deletion strains, locus YLR221C, strain rsa3, hits give low values 0.922 | S. cerevisiae deletion strains, locus YLR258W, strain gsy2, hits give low values 0.986 | S. cerevisiae deletion strains, locus YLR357W, strain rsc2, hits give low values 0.949 | S. cerevisiae deletion strains, locus YLR370C, strain arc18, hits give low values 0.936 | S. cerevisiae deletion strains, locus YLR384C, strain iki3, hits give low values 1.05 | S. cerevisiae deletion strains, locus YML120C, strain ndi1, hits give low values 0.965 | S. cerevisiae deletion strains, locus YMR058W, strain fet3, hits give low values 0.995 | S. cerevisiae deletion strains, locus YMR129W, hits give low values 1.04 | S. cerevisiae deletion strains, locus YNL209W, strain ssb2, hits give low values 1.03 | S. cerevisiae deletion strains, locus YNL248C, strain rpa49, hits give low values 1.03 | S. cerevisiae deletion strains, locus YNL322C, strain KRE1 (second series), hits give low values 0.962 | S. cerevisiae deletion strains, locus YNR049C, strain mso1, hits give low values 1.03 | S. cerevisiae deletion strains, locus YOR070C, strain gyp1, hits give low values 0.944 | S. cerevisiae deletion strains, locus YOR080W, strain dia2, hits give low values 1.05 | S. cerevisiae deletion strains, locus YOR083W, strain WHI5, hits give low values 0.931 | S. cerevisiae deletion strains, locus YOR265W, strain rbl2, hits give low values 1.05 | S. cerevisiae deletion strains, locus YOR290C, strain snf2, hits give low values 0.894 | S. cerevisiae deletion strains, locus YPL078C, strain atp4, hits give low values 0.951 | S. cerevisiae deletion strains, locus YPL240C, strain hsp82, hits give low values 1.03
active: S. cerevisiae deletion strains, locus YAL021C, strain ccr4, hits give low values 0.844 | S. cerevisiae deletion strains, locus YAL026C, strain drs2, hits give low values 0.6 | S. cerevisiae deletion strains, locus YBL061C, strain skt5, hits give low values 1.09 [resistant] | S. cerevisiae deletion strains, locus YBR171W, strain sec66, hits give low values 1.14 [resistant] | S. cerevisiae deletion strains, locus YCL016C, strain dcc1, hits give low values 0.896 | S. cerevisiae deletion strains, locus YDR069C, strain doa4, hits give low values 0.829 | S. cerevisiae deletion strains, locus YDR137W, strain rgp1, hits give low values 0.174 | S. cerevisiae deletion strains, locus YDR195W, strain ref2 0.773 | S. cerevisiae deletion strains, locus YDR392W, strain spt3, hits give low values 0.55 | S. cerevisiae deletion strains, locus YER016W, strain bim1, hits give low values 0.909 | S. cerevisiae deletion strains, locus YER155C, strain BEM2 (second series), hits give low values 0.705 | S. cerevisiae deletion strains, locus YFR010W, strain ubp6, hits give low values 0.877 | S. cerevisiae deletion strains, locus YGL173C, strain kem1, hits give low values 0.848 | [1] 0.7 | S. cerevisiae deletion strains, locus YHR079C, strain IRE1, hits give low values 0.719 | S. cerevisiae deletion strains, locus YJL095W, strain BCK1 (second series), hits give low values 0.91 | S. cerevisiae deletion strains, locus YJL095W, strain BCK1, hits give low values 0.754 | S. cerevisiae deletion strains, locus YJL129C, strain trk1, hits give low values 0.845 | S. cerevisiae deletion strains, locus YJL164C, strain tpk1, hits give low values 0.915 | S. cerevisiae deletion strains, locus YJR066W, strain TOR1, hits give low values 0.746 | S. cerevisiae deletion strains, locus YLR113W, strain HOG1, hits give low values 0.66 | S. cerevisiae deletion strains, locus YLR262C, strain YPT6 (second series), hits give low values 0.137 | S. cerevisiae deletion strains, locus YLR320W, strain mms22, hits give low values 0.734 | S. cerevisiae deletion strains, locus YLR342W, strain FKS1, hits give low values 0.0809 | S. cerevisiae deletion strains, locus YMR125W, strain sto1, hits give low values 0.844 | S. cerevisiae deletion strains, locus YMR205C, strain PFK2, hits give low values 0.78 | S. cerevisiae deletion strains, locus YMR231W, strain pep5, hits give low values 0.176 | S. cerevisiae deletion strains, locus YNL071W, strain lat1, hits give low values 0.746 | S. cerevisiae deletion strains, locus YNL183C, strain NPR1, hits give low values 0.781 | S. cerevisiae deletion strains, locus YOR001W, strain rrp6, hits give low values 0.761 | S. cerevisiae deletion strains, locus YOR106W, strain vam3, hits give low values 0.736 | S. cerevisiae deletion strains, locus YOR231W, strain MKK1, hits give low values 0.7 | S. cerevisiae deletion strains, locus YOR270C, strain vph1, hits give low values 0.514 | S. cerevisiae deletion strains, locus YPL051W, strain arl3, hits give low values 0.67 | S. cerevisiae deletion strains, locus YPL106C, strain sse1, hits give low values 0.72 | S. cerevisiae deletion strains, locus YPL256C, strain CLN2, hits give low values 0.695

N[C@@H](Cn1ccc(=O)[nH]c1=O)C(=O)O
inactive: [3] 0.988 | [4] 1.06 | [5] 1 | [6] 1 | [7] 0.995 | [8] 0.97 | [9] 0.978 | S. cerevisiae deletion strains, locus YNL128W, strain TEP1, hits give low values 1 | [10] 1.03 | [11] 0.995 | [12] 1 | [13] 1.01 | [14] 0.975 | [15] 1.01 | [16] 0.998

O=C(Cc1ccc(Cl)c(Cl)c1)N1CCCCC1CN1CCCC1 (stereo not drawn)
inactive: [4] 0.982 | [5] 1 | [17] 1.01 | [6] 1.01 | [7] 0.999 | [18] 1.01 | [19] 1.03 | [9] 0.999 | [10] 1.09 | [11] 1.02 | [12] 1.03 | [13] 0.999 | [14] 1.05 | [15] 1.05 | [16] 1.01

CCOC(=O)c1ccc(N2CC3CCCCN3C2c2ccc(Cl)c(Cl)c2)cc1 (stereo not drawn)
inactive: [3] 0.989 | [20] 0.974 | S. cerevisiae deletion strains, locus YCL061C, strain MRC1, hits give low values 0.991 | [21] 1 | S. cerevisiae deletion strains, locus YDL134C, strain PPH21, hits give low values 1.01 | [17] 0.992 | [22] 0.993 | [18] 0.992 | [19] 1 | [1] 0.971 | [23] 0.992 | [2] 0.982 | [24] 1.01 | [8] 0.998 | [25] 0.889 | [26] 0.997 | [27] 0.97 | [29] 0.972 | [30] 0.984 | [31] 0.976 | [10] 0.997 | [32] 1.02 | [14] 1 | [33] 0.997 | [16] 0.922 | [34] 0.987 | [35] 0.893 | S. cerevisiae strains, strain wild type, hits give low values 1.01
active: [28] 0.744

CCOC(=O)c1ccc(Oc2ncc(C(F)(F)F)cc2Cl)cc1
inactive: [3] 1.04 | [20] 0.995 | [21] 0.957 | [17] 1 | [22] 0.996 | [18] 0.993 | [1] 0.829 | [23] 0.987 | [24] 0.98 | [8] 0.917 | [25] 0.889 | [26] 0.975 | [27] 1.08 | [28] 0.862 | [29] 1.04 | [30] 0.992 | [31] 0.988 | [9] 0.68 | [10] 1.01 | [32] 0.985 | [14] 0.986 | [33] 0.974 | [16] 1.08 | [34] 0.862 | [35] 1.17
